High-throughput results as filed in PubChem.
MCF10A rerep = DNA re-replication induction in MCF 10a cells. MCF 10A DNA re-replication, Hoechst nuclear intensity, 48 h. Potency, µM (series often up to 46.1 µM), inactives show top-dose activity, positive = re-replication, actives largely listed as activators. 2.9% of 350,000 active; note: potency is the fitted concentration of half-maximal effect; % of control where 0% means no effect; nearly all actives have a fitted effect of over 50% in size
KB-3-1 cytotox = KB-3-1 parental cell cytotoxicity; KB-3-1 viability, CellTiter-Glo ATP luminescence, 72 h; Potency, µM (doses to about 46.1 µM), hits mostly cytotoxic; 1.4% of 400,000 active; AID 1347075; note: potency is the fitted concentration of half-maximal effect; % is set by controls: 0 for no effect and ±100 for the full control effect; nearly all actives have a fitted effect of over 60% in size
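Cytotoxicity measured as CellTiter-Glo luminescence after 72 h at 37 C. Compound titrations were pinned onto drug-naive KB-3-1 parental adenocarcinoma cells grown in DMEM with 10% FBS, and normalized data fitted to concentration-response curves.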
ASM inhibitor = inhibitors of human secretory acid sphingomyelinase. 0.006% of 340,000 active. AID 504937. placental ASM, HMU-PC fluorogenic substrate, 60 min. P17405. Potency, µM (top dose mostly 57.5 µM), for the others: top-dose activity change, negative = inhibition, usual class: inhibitors; note: potency is the fitted concentration of half-maximal effect
Target sequence (P17405 47-631 limits assumed): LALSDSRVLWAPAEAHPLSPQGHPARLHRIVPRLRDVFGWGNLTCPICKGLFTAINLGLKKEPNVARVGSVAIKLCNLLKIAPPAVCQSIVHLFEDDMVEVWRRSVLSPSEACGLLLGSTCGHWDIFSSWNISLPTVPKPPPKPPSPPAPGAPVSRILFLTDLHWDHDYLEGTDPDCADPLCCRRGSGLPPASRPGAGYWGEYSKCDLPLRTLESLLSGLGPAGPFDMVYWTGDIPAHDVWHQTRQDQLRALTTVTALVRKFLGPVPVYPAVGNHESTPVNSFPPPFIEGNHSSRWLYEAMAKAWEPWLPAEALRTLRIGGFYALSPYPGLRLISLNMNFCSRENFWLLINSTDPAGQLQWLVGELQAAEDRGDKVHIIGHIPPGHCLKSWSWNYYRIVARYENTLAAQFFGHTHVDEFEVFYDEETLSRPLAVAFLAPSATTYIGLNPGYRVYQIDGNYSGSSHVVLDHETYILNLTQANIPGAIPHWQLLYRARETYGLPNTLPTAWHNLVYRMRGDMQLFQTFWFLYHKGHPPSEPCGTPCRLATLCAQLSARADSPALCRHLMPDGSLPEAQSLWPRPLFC
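Fluorogenic HMU-PC substrate (9 uM final) is turned over by placental ASM in 60 min at 37 C after a 10 min compound preincubation. Reaction ended by alkaline stop (pH 10), with fluorescence read at 386/447 nm.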
SW480 rereplic = DNA re-replication induction in SW480 cells; 1.8% of 340,000 active; AID 624297; Potency, µM (top dose mostly 46.1 µM), inactives show at the highest dose re-replication activation, most hits filed as activators; SW480 DNA re-replication, Hoechst DNA content imaging, 48 h; note: potency is the fitted concentration of half-maximal effect; % of control where 0% means no effect; nearly all actives have a fitted effect of over 55% in size
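Per well, 250 cells were exposed to pinned compound for 48 hr. Nuclear DNA was visualised with Hoechst (40 min, 37 C) and total object intensity recorded by fluorescence scanning.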
KB-V1 MDR tox = KB-V1 MDR subline cytotoxicity; Potency, µM (top dose mostly 46.1 µM), most hits filed as cytotoxic; AID 1347076; KB-V1 MDR cells viability, CellTiter-Glo, 72 h; 3.4% of 400,000 active; note: potency is the fitted concentration of half-maximal effect; % is set by controls: 0 for no effect and ±100 for the full control effect; nearly all actives have a fitted effect of over 60% in size
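Drug-selected KB-V1 cells, grown in DMEM lacking phenol red with 10% FBS, receive compound titrations; after three days at 37 degrees C, surviving cell ATP is quantified by CellTiter-Glo luminescence and responses normalized and curve-fitted.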
Giardia kill = Giardia lamblia killing. Giardia lamblia trophozoite viability. activity change, % at 7.66 µM, hits read low. 0.15% of 340,000 active; in the data active = activity change below about -80%; inconclusive = between about -30% and that limit;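 note: parasites exposed to compound for two days anaerobically before the ATP read; % is set by controls: 0 for no effect and ±100 for the full control effect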
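Luminescence from cellular ATP indicates surviving trophozoites (100 cells/well) following 48 hrs anaerobic compound treatment at 37 deg C; signal develops 15-30 min at room temperature.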
Numbers without * were called inactive; i = inactive; u = inconclusive; x = not tested or not shown. A selection: hits, their analogues and other compounds. The true share with any hit is near 6.9%. Unless noted, calls come from the whole dose curve; as a rule, active = well fitted curve in the direction sought with a large enough effect; inconclusive = small, poorly fitted or top-dose-only effect, or another doubt; inactive = no such curve, though single readings can be large; an effect the other way counts as inactive or inconclusive.

SMILES	MCF10A rerep	KB-3-1 cytotox	ASM inhibitor	SW480 rereplic	KB-V1 MDR tox	Giardia kill
O=[N+]([O-])c1cc(/C=N/Nc2nc3ccccc3[nH]2)c(O)cc1O	3.3µM*	i	-20%	u	i	12
O=S(=O)(NCC(c1ccccc1)N1CCC(O)CC1)c1ccc(Cl)cc1 (configuration not stated)	-2%	i	3%	-6%	i	9
COc1cccc(NC(=O)Nc2ccccc2SC)c1	6%	i	1%	2%	i	-18
O=S(=O)(Nc1ccccc1N1CCCCC1)c1ccc(Cl)s1	3%	13µM*	-7%	-1%	i	1
Cc1csc(NC(=O)c2sc3nc(-c4cccs4)ccc3c2N)n1	1%	i	17%	u	21µM*	-6
C=C1CCN(C(C(=O)NCc2ccc(Cl)c(Cl)c2)C(C)C)S(=O)(=O)c2ccccc21 (configuration not stated)	x	x	x	x	x	-5
Cc1cccc(-c2nnc(NC(=O)c3ccc(Cl)cc3)o2)c1	15µM*	u	-1%	u	13µM*	u
COc1ccccc1N=CC=C1OC(C)(C)C(C)(C)O1	21µM*	i	209%	u	i	3
CC1CCCC(NC(=S)NC(=O)c2ccco2)C1C (configuration not stated)	18%	i	-2%	-3%	18µM*	-6
O=C(CN1CCN(S(=O)(=O)c2ccc(Br)s2)CC1)NCC1CCCCC1	x	i	x	x	i	x
Clc1ccc(CSc2nncn2-c2ccc3c(c2)OCCO3)cc1	9.2µM*	13µM*	0%	21µM*	u	-9
COc1cccc(/C=C/c2nc(C#N)c(NC3CCCCC3)o2)c1	x	i	x	x	i	x
COc1ccccc1-c1cc2nc(-c3ccccc3)cc(N3CCN(C(=O)c4ccco4)CC3)n2n1	x	16µM*	x	x	u	x
CC(C)c1ccc(NC(=O)c2ccc(F)c(S(=O)(=O)N3CCc4ccccc4C3)c2)cc1	x	i	x	x	i	x
CC(=O)c1ccc(S(=O)(=O)NCCC(=O)OCC(=O)N(Cc2ccccc2)C(C)(C)C)cc1	5%	i	0%	-3%	21µM*	-16
CCCOc1ccc(NC(=O)CC2C(=O)N(c3ccc(C)cc3)C(=O)N2C2CCCC2)cc1 (configuration not stated)	x	u	x	x	i	x
O=C(NCCc1ccc(Cl)cc1)Nc1ccc(F)cc1	-3%	i	-1%	-2%	i	8
Cc1cc(C)c(S(=O)(=O)Oc2ccccc2[N+](=O)[O-])c(C)c1	6.5µM*	i	-3%	21µM*	15µM*	-3
Cc1ccc2cccc(NC(=O)c3ccc(-c4ccc(Cl)cc4Cl)o3)c2n1	x	i	x	x	i	x
Cc1cc(C(=O)NC2CCCc3c2cnn3-c2ccc(C)c(C)c2)nc(C)n1 (configuration not stated)	8%	i	-5%	-21%	u	-12
CC(NNC(=S)N1CCN(c2ccccn2)CC1)c1nccc2ccccc12 (configuration not stated)	u	u	-1%	u	0.46µM*	-11
CCOC(=O)/C=c1\s/c(=C\c2ccccc2C)c(=O)n1CC(=O)NCc1ccc2c(c1)OCO2	u	i	45%	u	3.3µM*	-10
Cc1ccccc1OCC(=O)Nc1ccccc1C(=O)N1CCCCC1	16%	i	x	0%	u	-10
CC(=O)CSc1cc(C)nc2c(-c3ccccc3)c(C)nn12	7%	u	12%	-2%	u	-5
O=C(CNC(=S)NC(=O)c1ccc(Br)o1)c1ccccc1	6.5µM*	i	x	21µM*	i	-1
SMILES	MCF10A rerep	KB-3-1 cytotox	ASM inhibitor	SW480 rereplic	KB-V1 MDR tox	Giardia kill
O=C(C[n+]1ccccc1Cl)c1ccc(Br)cc1	x	i	x	x	i	x
COc1cc(C2C(c3ccccc3)C(c3cc(OC)cc(=O)o3)C2c2ccccc2)oc(=O)c1 (configuration not stated)	u	i	-3%	6%	6.5µM*	-10
CCN(CC(=O)Nc1ccc(OC)cc1)C(=O)c1cc2c(s1)CCCCC2	-3%	i	x	4%	u	-4
COC(=O)c1c(Oc2ccc(OC)cc2)nnc(-c2ccccc2)c1-c1ccccc1	x	i	x	x	i	x
CCCCN(Cc1cc2ccccc2[nH]c1=O)S(C)(=O)=O	-1%	i	x	10µM*	u	9
CC(=O)Nc1ccc(-c2ccnc3c2CC(C(=O)NCc2cccc(Cl)c2)O3)cc1 (configuration not stated)	x	3.3µM*	x	x	u	x
Cn1c(/C=C/c2ccc(Br)cc2)nc2ccccc2c1=O	u	i	0%	-3%	i	u
COCc1cc(=O)[nH]c(SCCS(=O)(=O)c2ccc(Cl)cc2Cl)n1	16µM*	u	4%	16%	u	12
Cc1ccc(-c2nnc(SCC(=O)N/N=C/c3ccccc3C(=O)O)n2-c2ccc(C)cc2)cc1	13%	i	-2%	14%	i	53
CCOC(=O)/C(=C\c1ccc(OC(F)F)cc1)C1=Nn2c(nnc2-c2ccc(Cl)cc2)SC1	5.2µM*	u	-21%	16µM*	i	27
Cn1c(=O)[nH]c(=O)c2c1nc1n(CCO)c(-c3ccccc3)cn21	x	i	x	x	i	x
COc1ccccc1C(CCNCc1ccc(N(C)C)cc1)c1ccc(OC(C)C)cc1 (configuration not stated)	17%	u	-1%	u	i	10
CCn1nc(C(=O)NNC(=O)c2ccc(OC(F)F)cc2)c2ccccc2c1=O	-2%	u	-1%	-2%	16µM*	-2
COc1ccc(-n2nc3cc(C)c(NC(=O)c4ccc(C)cc4C)cc3n2)cc1Cl	x	i	x	x	u	x
CCOc1cc(/C=N/N=C(/N)c2nonc2N)cc(Br)c1OCc1ccc(Cl)cc1	u	u	-3%	u	u	2
COC(=O)CC1(C(=O)OC)Oc2ccc(Br)cc2C(=O)N1c1cccc(Cl)c1Cl (configuration not stated)	u	u	1%	18µM*	5.2µM*	12
CCOc1ccc(Br)cc1S(=O)(=O)NC1CCCC1	11%	i	-4%	-4%	16µM*	0
O=C1c2cccc3cccc(c23)C(=O)N1c1ccccc1Cl	18%	i	-2%	-3%	i	-15
O=C(CN1CCN(c2ncc(C(F)(F)F)cc2Cl)CC1)NCCNc1ncc(C(F)(F)F)cc1Cl	18µM*	i	-27%	u	u	-11
Cc1ccc2nc(SC(C)C(=O)NC3CCCc4ccccc43)[nH]c2c1 (configuration not stated)	u	i	-2%	x	21µM*	0
O=C1/C(=C/c2ccccc2)Oc2cc(OC(=O)N3CCOCC3)ccc21	10%	i	5%	-5%	21µM*	-27
